According to publication PMC5540273 (PLoS ONE, 2017):

Assays:
Details in all cases: concentration: 1 μM, replicates: in singlicate; n = 1
CSNK1G1 = system: CSNK1G1
CSNK1G2 = system: CSNK1G2
CSNK1G3 = system: CSNK1G3
CSNK2A1 = system: CSNK2A1
CSNK2A2 = system: CSNK2A2
CTK = system: T1, CTK
T1 construct: gene MATK

DAPK1 = system: DAPK1
DAPK2 = system: DAPK2
DAPK3 = system: DAPK3
DCAMKL1 = system: T2, DCAMKL1
T2 construct: gene DCLK1

DCAMKL2 = system: T3, DCAMKL2
T3 construct: gene DCLK2

DCAMKL3 = system: T4, DCAMKL3
T4 construct: gene DCLK3

DDR1 = system: DDR1
DDR2 = system: DDR2
DLK = system: T5, DLK
T5 construct: gene MAP3K12

DMPK2 = system: T6, DMPK2
T6 construct: gene CDC42BPG

DMPK = system: DMPK
DRAK1 = system: T7, DRAK1
T7 construct: gene STK17A

DRAK2 = system: T8, DRAK2
T8 construct: gene STK17B

DYRK1A = system: DYRK1A
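Further: KINOMEscan kinase panel screen.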

Row | Compound | %Inh (CSNK1G1) | %Inh (CSNK1G2) | %Inh (CSNK1G3) | %Inh (CSNK2A1) | %Inh (CSNK2A2) | %Inh (CTK) | %Inh (DAPK1) | %Inh (DAPK2) | %Inh (DAPK3) | %Inh (DCAMKL1) | %Inh (DCAMKL2) | %Inh (DCAMKL3) | %Inh (DDR1) | %Inh (DDR2) | %Inh (DLK) | %Inh (DMPK2) | %Inh (DMPK) | %Inh (DRAK1) | %Inh (DRAK2) | %Inh (DYRK1A)
1 | O=C(Nc1ccccc1F)NC1CCN(c2ccnc(Nc3ccc(F)cc3)n2)CC1 [GSK1379800] | 3% | 0% | 12% | 0% | 0% | 0% | 0% | 0% | 20% | 0% | 0% | 0% | 0% | 31% | 24% | 4% | 0% | 0% | 0% | 4%
2 | Cn1cc(-c2ccc3c(c2)CCN3C(=O)Cc2cccc(Cl)c2)c2c(N)ncnc21 [GSK2606590] | 31% | 0% | 29% | 8% | 30% | 0% | 1% | 5% | 0% | 12% | 19% | 0% | 99.5% | 57% | 51% | 53% | 0% | 0% | 0% | 11%
3 | O=C(Nc1cccc(-c2nn3ncccc3c2-c2ccnc(Nc3ccccc3)n2)c1)c1c(F)cccc1F [GSK198271] | 19% | 0% | 26% | 8% | 11% | 27% | 11% | 0% | 1% | 18% | 0% | 20% | 100% | 91.8% | 8% | 99.8% | 0% | 0% | 0% | 18%
4 | Cc1ccc(S(=O)(=O)Nc2ccc(Nc3nccc(Nc4cccc5[nH]ncc45)n3)cc2)cc1 [GSK581271] | 0% | 0% | 7% | 0% | 0% | 0% | 0% | 0% | 5% | 12% | 5% | 21% | 82% | 36% | 0% | 0% | 0% | 61% | 7% | 16%
5 | O=c1[nH]cc(-c2ccc(N3CCOCC3)cc2)c2sc(-c3cn[nH]c3)cc12 [GSK2276055] | 43% | 43% | 63% | 64% | 79% | 0% | 37% | 19% | 23% | 12% | 0% | 0% | 3% | 0% | 0% | 0% | 0% | 35% | 11% | 99.8%
6 | CN(c1ccc(NC(=O)Nc2cc(C(F)(F)F)ccc2F)cc1)c1ccnc(Nc2ccc(S(N)(=O)=O)cc2)n1 [GW809893] | 5% | 0% | 18% | 13% | 0% | 23% | 0% | 0% | 0% | 3% | 2% | 6% | 97.6% | 93.9% | 14% | 9% | 0% | 0% | 18% | 17%
7 | COc1cc(Nc2nccc(-c3c(-c4cccc(NC(=O)c5c(F)cccc5F)c4)nn4ncccc34)n2)cc(OC)c1OC [GSK327238] | 16% | 0% | 20% | 0% | 4% | 14% | 0% | 0% | 0% | 12% | 0% | 43% | 100% | 95.2% | 2% | 100% | 8% | 0% | 0% | 23%
8 | COc1cccc(C2=C(Nc3ccc(Cl)c(C(=O)O)c3)C(=O)NC2=O)c1 [SB-390769] | 11% | 0% | 0% | 0% | 7% | 95.9% | 0% | 0% | 99.9% | 100% | 20% | 1% | 0% | 36% | 0% | 0% | 0% | 100% | 100% | 18%
9 | Cl.c1ccc(-c2ccc3c(Nc4ccc5[nH]ccc5c4)ccnc3c2)nc1 [GW440138] | 0% | 0% | 25% | 0% | 0% | 0% | 5% | 0% | 23% | 0% | 0% | 17% | 99.4% | 79% | 43% | 0% | 0% | 0% | 2% | 0%
10 | COc1cc(Nc2nccc(-c3c(-c4cccc(NC(=O)c5c(F)cccc5F)c4)nn4ccccc34)n2)cc(OC)c1OC [GSK323521] | 20% | 31% | 25% | 2% | 6% | 0% | 0% | 22% | 19% | 9% | 11% | 11% | 90.3% | 61% | 3% | 49% | 9% | 0% | 0% | 13%
